# Measurements published in PubChem BioAssay (EPA / NIEHS).
# Values joined by “and” are separate entries in the source; they are usually repeats but may differ in a detail not shown here. Identical values can stand only once. A structure can be active in one record and inactive in another. Active and inactive are the calls of the source. Rule for the calls: active = hit-call score of the fitted dose curve at least 0.9, where 1 is the maximum; inactive = score below 0.9.
# Legend:
# [1] = read-out: C-C motif chemokine 2 (Homo sapiens) (UniProt P13500); assay: BSK_KF3CT_MCP1: BioMAP Diversity Plus: KF3CT Assay for Monocyte Chemoattractant Protein 1 (MCP1/CCL2) Biomarker Activity (AID 2283073); settings: primary human keratinocytes with fibroblasts; actives raise or lower the signal
# How it was run: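 Human keratinocyte–foreskin fibroblast co-culture; MCP-1 measured by ELISA 24 h after dosing. Bidirectional fit vs DMSO; cytotoxicity tracked by SRB total protein in parallel cultures.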
# [2] = read-out: Matrix Metallopeptidase 9 (MMP9), MMP9 (gene 4318); assay: BSK_KF3CT_MMP9: BioMAP Diversity Plus: KF3CT Assay for Matrix Metallopeptidase 9 (MMP9) Biomarker Activity (AID 2283074); settings: primary human keratinocytes with fibroblasts; actives raise or lower the signal;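 for AC50: MMP9 protein level quantified by ELISA in the co-culture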
# How it was run: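 MMP-9 quantified by ELISA after 24 h chemical treatment of primary human skin keratinocyte/fibroblast co-cultures; gain or loss fitted against DMSO, with parallel SRB staining (0.1% SRB, 560 nm) for overt cytotoxicity.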
# [3] = read-out: urokinase plasminogen activator (uPA), PLAU (gene 5328); assay: BSK_KF3CT_uPA: BioMAP Diversity Plus: KF3CT Assay for urokinase plasminogen activator (uPA) Biomarker Activity (AID 2283075); settings: primary human keratinocytes with fibroblasts; actives raise or lower the signal
# How it was run: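 ELISA read-out of uPA 24 h after dosing human skin keratinocytes co-cultured with foreskin fibroblasts. Signal change fitted both ways relative to DMSO; sulforhodamine B on parallel cultures marks overt cytotoxicity.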
# [4] = read-out: CD40, CD40 (gene 958); assay: BSK_LPS_CD40: BioMAP Diversity Plus: LPS Assay for CD40 Biomarker Activity (AID 2283076); settings: primary human HUVEC with PBMC; actives raise or lower the signal
# How it was run: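 HUVEC plus PBMC co-culture stimulated with LPS; CD40 quantified by ELISA 24 h after compound dosing. Fitting was bidirectional relative to DMSO. SRB staining of parallel cultures flagged overt cytotoxicity.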
# [5] = read-out: E-selectin (Homo sapiens) (UniProt P16581); assay: BSK_LPS_Eselectin: BioMAP Diversity Plus: LPS Assay for Eselectin Biomarker Activity (AID 2283077); settings: primary human HUVEC with PBMC; actives raise or lower the signal
# How it was run: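 Human umbilical vein endothelial cells co-cultured with PBMC under LPS stimulation; cell-surface E-selectin measured by ELISA 24 h after dosing. Change in either direction versus DMSO, with SRB total-protein staining in parallel cultures for cytotoxicity.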
# [6] = read-out: Interleukin-8 (IL8), CXCL8 (gene 3576); assay: BSK_LPS_IL8: BioMAP Diversity Plus: LPS Assay for Interleukin-8 (IL8) Biomarker Activity (AID 2283078); settings: primary human HUVEC with PBMC; actives raise or lower the signal
# How it was run: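 Human umbilical vein endothelial cells co-cultured with PBMC, LPS-stimulated, exposed to compound for 24 h. IL-8 quantified by ELISA; fitted in both directions against DMSO, with SRB total-protein staining of parallel cultures for cytotoxicity.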
# [7] = BSK_LPS_SRB: Viability Assessment in the BioMAP Diversity Plus: LPS Assay (AID 2283079); settings: primary human HUVEC with PBMC;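 note: total protein by sulforhodamine B absorbance as a cytotoxicity measure; measured one day after compound addition; fitted in both directions against DMSO so loss or gain of signal counts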
# How it was run: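 Co-culture of human umbilical vein endothelial cells and PBMC, read 24 h after dosing. Total protein by 0.1% SRB staining after 10% TCA fixation, absorbance at 560 nm; bidirectional fit against DMSO.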
# [8] = read-out: Interleukin-1 alpha (IL1a), IL1A (gene 3552); assay: BSK_LPS_IL1a: BioMAP Diversity Plus: LPS Assay for Interleukin-1 alpha (IL1a) Biomarker Activity (AID 2283080); settings: primary human HUVEC with PBMC; actives raise or lower the signal
# How it was run: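 Human umbilical vein endothelial cells co-cultured with PBMC and stimulated with LPS; IL-1a measured by ELISA 24 h after dosing. Bidirectional fitting against DMSO; cytotoxicity checked by SRB staining in parallel cultures.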
# [9] = read-out: Monocyte Chemoattractant Protein-1 (MCP1), CCL2 (gene 6347); assay: BSK_LPS_MCP1: BioMAP Diversity Plus: LPS Assay for Monocyte Chemoattractant Protein-1 (MCP1) Biomarker Activity (AID 2283081); settings: primary human HUVEC with PBMC; actives raise or lower the signal
# How it was run: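 Human umbilical vein endothelial cells co-cultured with PBMC, LPS-stimulated; secreted MCP-1 measured by ELISA 24 h after compound addition. Bidirectional curve fitting against DMSO baseline; SRB total-protein staining in parallel cultures for cytotoxicity.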
# [10] = BSK_LPS_PGE2: BioMAP Diversity Plus: LPS Assay for Prostaglandin E2 (PGE2) Biomarker Activity (AID 2283082); settings: primary human HUVEC with PBMC; actives raise or lower the signal
# How it was run: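 Compounds were added to the LPS co-culture of endothelium and PBMC, and PGE2 was measured by ELISA after 24 h. Responses in either direction were fitted with DMSO as baseline.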
# [11] = read-out: Macrophage colony-stimulating factor (MCSF), CSF1 (gene 1435); assay: BSK_LPS_MCSF: BioMAP Diversity Plus: LPS Assay for Macrophage colony-stimulating factor (MCSF) Biomarker Activity (AID 2283083); settings: primary human HUVEC with PBMC; actives raise or lower the signal
# How it was run: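 HUVEC–PBMC co-culture, M-CSF measured by ELISA 24 h after chemical dosing. Fitted in both directions relative to DMSO as negative control; overt cytotoxicity assessed by SRB total-protein staining in parallel cultures.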
# [12] = read-out: Tissue Factor, F3 (gene 2152); assay: BSK_LPS_TissueFactor: BioMAP Diversity Plus: LPS Assay for Tissue Factor Biomarker Activity (AID 2283084); settings: primary human HUVEC with PBMC; actives raise or lower the signal
# How it was run: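 Human umbilical vein endothelial cells co-cultured with PBMC were dosed with compound. Cell-surface CD142 was measured by ELISA 24 h later. Activity was fitted bidirectionally against DMSO, with SRB total-protein staining in parallel cultures for cytotoxicity.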
# [13] = read-out: Tumor necrosis factor (Homo sapiens) (UniProt P01375); assay: BSK_LPS_TNFa: BioMAP Diversity Plus: LPS Assay for Tumour Necrosis Factor alpha (TNFa) Biomarker Activity (AID 2283085); settings: primary human HUVEC with PBMC; actives raise or lower the signal;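 for AC50: TNFa protein level quantified by ELISA in the co-culture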
# How it was run: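 Cells (umbilical vein endothelium plus peripheral blood mononuclear cells) were dosed with chemical, incubated 24 h, then TNFa was quantified by ELISA; values derive from bidirectional fitting with DMSO as baseline.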
# [14] = read-out: Vascular cell adhesion molecule 1 (VCAM1), VCAM1 (gene 7412); assay: BSK_LPS_VCAM1: BioMAP Diversity Plus: LPS Assay for Vascular cell adhesion molecule 1 (VCAM1) Biomarker Activity (AID 2283086); settings: primary human HUVEC with PBMC; actives raise or lower the signal
# How it was run: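 Cells are dosed in an LPS-stimulated endothelial/mononuclear co-culture and, after 24 h, VCAM-1 is quantified by ELISA. Activity in either direction is fitted relative to the DMSO negative control.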
# [15] = read-out: CD38, CD38 (gene 952); assay: BSK_SAg_CD38: BioMAP Diversity Plus: SAg Assay for CD38 Biomarker Activity (AID 2283087); settings: primary human HUVEC with PBMC; actives raise or lower the signal
# How it was run: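 CD38 quantified by ELISA (fluorescence) in a superantigen-activated endothelial cell–PBMC co-culture at 24 h post-dose. Activity fitted in both directions relative to DMSO; parallel SRB and Alamar Blue cytotoxicity read-outs.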
# [16] = read-out: CD40, CD40 (gene 958); assay: BSK_SAg_CD40: BioMAP Diversity Plus: SAg Assay for CD40 Biomarker Activity (AID 2283088); settings: primary human HUVEC with PBMC; actives raise or lower the signal
# How it was run: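 HUVEC plus PBMC co-culture, superantigen-activated, with CD40 read by ELISA 24 h after dosing. Curves fitted in both directions against DMSO. Overt cytotoxicity checked by parallel SRB total-protein staining.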
# [17] = read-out: CD69, CD69 (gene 969); assay: BSK_SAg_CD69: BioMAP Diversity Plus: SAg Assay for CD69 Biomarker Activity (AID 2283089); settings: primary human HUVEC with PBMC; actives raise or lower the signal;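 for AC50: cell surface CD69 protein quantified by ELISA with fluorescence detection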
# How it was run: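 Primary human vascular co-culture (umbilical vein endothelium with peripheral blood mononuclear cells) exposed to test chemical for 24 h. CD69 levels quantified by fluorescence ELISA; DMSO served as negative control for bidirectional fitting.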
# [18] = read-out: Monocyte Chemoattractant Protein-1 (MCP1), CCL2 (gene 6347); assay: BSK_SAg_MCP1: BioMAP Diversity Plus: SAg Assay for Monocyte Chemoattractant Protein-1 (MCP1) Biomarker Activity (AID 2283090); settings: primary human HUVEC with PBMC; actives raise or lower the signal
# How it was run: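 Values derive from bidirectional fitting of ELISA-measured MCP1 against DMSO controls. Readings were taken 24 h after dosing human vascular endothelial cells co-cultured with peripheral blood mononuclear cells under superantigen stimulation.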
# [19] = read-out: E-selectin (Homo sapiens) (UniProt P16581); assay: BSK_SAg_Eselectin: BioMAP Diversity Plus: SAg Assay for Eselectin Biomarker Activity (AID 2283091); settings: primary human HUVEC with PBMC; actives raise or lower the signal
# How it was run: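 Human umbilical vein endothelial cells co-cultured with peripheral blood mononuclear cells, SAg system. E-selectin is measured by ELISA 24 h after dosing and fitted bidirectionally against DMSO. Cytotoxicity is checked by SRB staining of parallel cultures.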
# [20] = read-out: Monokine induced gamma interferon (MIG), CXCL9 (gene 4283); assay: BSK_SAg_MIG: BioMAP Diversity Plus: SAg Assay for Monokine induced gamma interferon (MIG) Biomarker Activity (AID 2283092); settings: primary human HUVEC with PBMC; actives raise or lower the signal
# How it was run: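 Endothelial cells and PBMC were co-cultured, exposed to test chemicals, and sampled 24 h later. MIG was measured by ELISA, and responses were fitted in both directions relative to DMSO.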
# E-selectin (Homo sapiens), sequence (P16581 whole entry, looked up): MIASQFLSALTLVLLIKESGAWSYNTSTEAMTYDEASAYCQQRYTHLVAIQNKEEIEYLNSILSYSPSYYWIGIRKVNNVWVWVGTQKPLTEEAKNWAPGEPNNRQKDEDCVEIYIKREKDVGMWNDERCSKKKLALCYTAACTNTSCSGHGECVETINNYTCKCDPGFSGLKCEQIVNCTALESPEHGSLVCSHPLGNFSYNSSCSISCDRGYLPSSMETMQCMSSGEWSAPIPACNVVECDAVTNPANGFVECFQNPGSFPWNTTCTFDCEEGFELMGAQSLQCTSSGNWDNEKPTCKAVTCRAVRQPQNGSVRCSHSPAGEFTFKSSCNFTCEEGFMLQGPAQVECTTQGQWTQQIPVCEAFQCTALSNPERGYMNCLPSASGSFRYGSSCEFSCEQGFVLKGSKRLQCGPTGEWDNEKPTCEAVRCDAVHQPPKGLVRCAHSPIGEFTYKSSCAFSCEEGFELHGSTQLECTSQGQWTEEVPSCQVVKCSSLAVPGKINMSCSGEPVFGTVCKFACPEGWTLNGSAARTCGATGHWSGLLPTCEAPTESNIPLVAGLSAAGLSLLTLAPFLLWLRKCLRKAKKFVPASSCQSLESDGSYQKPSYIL
# Tumor necrosis factor (Homo sapiens), sequence (P01375 whole entry, looked up): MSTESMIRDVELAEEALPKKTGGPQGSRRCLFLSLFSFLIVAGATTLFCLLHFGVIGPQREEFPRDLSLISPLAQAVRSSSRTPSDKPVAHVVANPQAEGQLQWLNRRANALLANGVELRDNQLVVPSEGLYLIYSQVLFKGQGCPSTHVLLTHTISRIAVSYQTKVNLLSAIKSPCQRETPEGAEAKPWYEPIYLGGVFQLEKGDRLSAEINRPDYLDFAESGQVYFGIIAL
compound,measurement,setting,value
C[C@]12C=CC(=O)C=C1CC[C@H]1[C@@H]3C[C@@H](O)[C@](O)(C(=O)CO)[C@@]3(C)C[C@H](O)[C@@]12F,outcome,[1],inactive
same,outcome,[2],inactive
same,outcome,[3],inactive
same,outcome,[4],inactive
same,outcome,[5],inactive
same,outcome,[6],inactive
same,outcome,[7],inactive
same,outcome,[8],inactive
same,outcome,[9],inactive
same,outcome,[10],inactive
same,outcome,[11],inactive
same,outcome,[12],inactive
same,AC50,[13],557 nM (active)
same,outcome,[14],inactive
same,outcome,[15],inactive
same,outcome,[16],inactive
same,outcome,[17],inactive
same,AC50,[18],5080 nM (active)
same,AC50,[19],3660 nM (active)
same,outcome,[20],inactive
CCCCCCCCCC,outcome,[1],inactive
same,outcome,[2],inactive
same,outcome,[3],inactive
same,outcome,[4],inactive
same,outcome,[5],inactive
same,outcome,[6],inactive
same,outcome,[7],inactive
same,outcome,[8],inactive
same,outcome,[9],inactive
same,outcome,[10],inactive
same,outcome,[11],inactive
same,outcome,[12],inactive
same,outcome,[13],inactive
same,outcome,[14],inactive
same,outcome,[15],inactive
same,outcome,[16],inactive
same,outcome,[17],inactive
same,outcome,[18],inactive
same,outcome,[19],inactive
same,outcome,[20],inactive
O=C1CN(N=Cc2ccc([N+](=O)[O-])o2)C(=O)N1,outcome,[1],inactive
same,outcome,[2],inactive
same,outcome,[3],inactive
same,outcome,[4],inactive
same,outcome,[5],inactive
same,outcome,[6],inactive
same,outcome,[7],inactive
same,outcome,[8],inactive
same,outcome,[9],inactive
same,outcome,[10],inactive
same,outcome,[11],inactive
same,outcome,[12],inactive
same,outcome,[13],inactive
same,AC50,[14],20000 nM (active)
same,outcome,[15],inactive
same,outcome,[16],inactive
same,outcome,[17],inactive
same,outcome,[18],inactive
same,AC50,[19],9330 nM (active)
same,outcome,[20],inactive
CCCCCCCC1CCC(=O)O1 (stereo unspecified),outcome,[1],inactive
same,outcome,[2],inactive
same,outcome,[3],inactive
same,outcome,[4],inactive
same,outcome,[5],inactive
same,outcome,[6],inactive
same,outcome,[7],inactive
same,outcome,[8],inactive
same,outcome,[9],inactive
same,outcome,[10],inactive
same,outcome,[11],inactive
same,outcome,[12],inactive
same,outcome,[13],inactive
same,outcome,[14],inactive
same,outcome,[15],inactive
same,outcome,[16],inactive
same,outcome,[17],inactive
same,outcome,[18],inactive
same,outcome,[19],inactive
same,outcome,[20],inactive
COc1cc2c(c(OC)c1OC)-c1ccc(OC)c(=O)cc1[C@@H](NC(C)=O)CC2,outcome,[1],inactive
same,AC50,[2],548 nM (active)
same,outcome,[3],inactive
same,AC50,[4],148 nM (active)
same,outcome,[5],inactive
same,outcome,[6],inactive
same,AC50,[7],245 nM (active)
same,AC50,[8],827 nM (active)
same,outcome,[9],inactive
same,outcome,[10],inactive
same,AC50,[11],493 nM (active)
same,outcome,[12],inactive
same,AC50,[13],2390 nM (active)
same,AC50,[14],431 nM (active)
same,AC50,[15],148 nM (active)
same,AC50,[16],218 nM (active)
same,AC50,[17],505 nM (active)
same,outcome,[18],inactive
same,outcome,[19],inactive
same,outcome,[20],inactive
OC(O)(C(F)C(O)(O)C(F)(F)F)C(F)(F)F,outcome,[1],inactive
same,outcome,[2],inactive
same,outcome,[3],inactive
same,outcome,[4],inactive
same,outcome,[5],inactive
same,outcome,[6],inactive
same,outcome,[7],inactive
same,outcome,[8],inactive
same,outcome,[9],inactive
same,outcome,[10],inactive
same,outcome,[11],inactive
same,AC50,[12],308 nM (active)
same,outcome,[12],inactive
same,AC50,[13],4 µM (active) and 13.3 µM (active)
same,outcome,[14],inactive
same,AC50,[15],16.6 µM (active) and 18.1 µM (active)
same,outcome,[16],inactive
same,outcome,[17],inactive
same,outcome,[18],inactive
same,outcome,[19],inactive
same,outcome,[20],inactive
